The record followed here is PubChem BioAssay AID1224854 (National Center for Advancing Translational Sciences (NCATS), 2016).

The structures appear in SMILES notation. Inconclusive results are not listed. A number with no mark means an inactive call. Activity calls are given as the source filed them. Calls come from the whole dose curve; as a rule, active = well fitted activation curve with a large enough effect; inconclusive = small, poorly fitted or top-dose-only effect; inactive = flat fitted curve, though single readings scatter.

The nature of the test: Cell viability assay for measurement of the protective activity of small molecules against cell death caused by Zika virus infection in human astrocytoma cells. Particulars: SNB-19 Zika virus cytoprotection, ATP luminescence, 72 h; series mostly up to 46.1 µM; protection from virus-induced cell death: at the top concentration. An excerpt:
National Center for Advancing Translational Sciences [NCATS] Johns Hopkins University School of Medicine Florida State University Assay Overview: Zika virus infection causes cell death in certain cell types including human neural progenitor cells (hNPCs), astrocytes, and astrocytoma cell line (SNB-19). This cell viability assay measures the ATP content (level) in human astrocytoma cells (SNB-19) using a luminescence readout that is proportional to viable cell numbers. Decrease in the luminescence signal after Zika virus infection indicates the cell death caused by Zika virus. Small molecule inhibitors […] the decreased luminescence signal after Zika virus infection, indicating the protective effect of that small molecule on the cell death caused by Zika virus infection. This observed protective effect of small molecules against Zika virus induced cell death may result from inhibition of virus replication or cellular response to the virus infection.
Assay Protocol Summary: The medium for SNB-19 cells is composed of RPMI 1640 (ATCC, Cat.# 30-2001), 10% fetal bovine serum (FBS) (GE healthcare Life Sciences, Cat.# SH30071.03), and 1% Pen/Strep (Gibco, Cat.# 15140-122). The ATP content assay kit (PerkinElmer, Cat.# 6016731) was used to determine cell viability. The reagent was reconstituted and prepared as described by the manufacturer. Cells were seeded in 384- or 1536-well assay plates and cultured at 37 C with 5% CO2 for 16 to 20 hours. The typical cell seeding density in the 1536-well plate assay is 250 cells/well in 3ul medium for SNB-19 cells in tissue culture treated plates. Compounds were added to cells and incubated for one hour before addition of ZIKV solution to cells (2 FFU/cell). After incubation at 37 C with 5% CO2 for 72 hours, the reagent mixture of the ATP content assay kit was added to each well, followed by incubation at room temperature for 10 minutes. The luminescence intensity of the assay plates was measured using a ViewLux plate reader (PerkinElmer). […] The percentage inhibitions of the decreased cell viability by small molecule inhibitors were then calculated.
Take `CC=CC[C@@H](C)C(=O)[C@H]1C(=O)N[C@@H](C(C)C)C(=O)N(C)CC(=O)N(C)[C@@H](CC(C)C)C(=O)N[C@@H](C(C)C)C(=O)N(C)[C@@H](CC(C)C)C(=O)N[C@@H](C)C(=O)N[C@H](C)C(=O)N(C)[C@@H](CC(C)C)C(=O)N(C)[C@@H](CC(C)C)C(=O)N(C)[C@@H](C(C)C)C(=O)N1C`: the “protection from virus-induced cell death” value is -7.94%.
Still for that read-out and setting: the same measure for `CCCSc1ccc2nc(NC(=O)OC)[nH]c2c1`: 1.59%.
In the case of `COc1cc(NC(C)CCCN)c2ncccc2c1` (stereo not given), the Potency was 17.3 µM (active).
Turning to `O=c1c(-c2ccc(O)cc2)coc2cc(OC3O[C@H](CO)[C@H](O)[C@H](O)[C@H]3O)cc(O)c12` (stereo not given in full), the “protection from virus-induced cell death” value is 8.55%.
In the case of `COc1ccnc2c1CCCCC2S(=O)c1nc2ccccc2[nH]1` (stereo not given), the “protection from virus-induced cell death” value is 9.31%.
For `O=C(Nc1ncc([N+](=O)[O-])s1)c1cccs1`, the “protection from virus-induced cell death” value is -5.39%.
As for `O=c1[nH]nc(Sc2ncc([N+](=O)[O-])s2)n1-c1ccc2c(c1)OCCO2`, the Potency was 6.15 µM (active).
As to `[O-][n+]1ccccc1SSc1cccc[n+]1[O-]`, the “protection from virus-induced cell death” value was -20.1% [at 88.3 µM].
In the case of `CC(C(=O)O)c1ccc(C(=O)c2ccccc2)s1` (stereo not given), the “protection from virus-induced cell death” value is -3.16%.
On the same count and under the same terms, the same measure for `O=C(OCc1ccccc1)c1ccc(O)cc1`: 10.1%.
On the same count and under the same terms, the same measure for `COCCn1c2c([n+](Cc3cnccn3)c1C)C(=O)c1ccccc1C2=O`: -22.2%.
For `O=C1c2ccccc2-[n+]2ccc3c([nH]c4ccccc43)c21`, the “protection from virus-induced cell death” value was -21%.
The same measure, in the same setting: for `Nc1ccc(-c2ccc3ccccc3n2)cc1` the value was -18.9%.
As for `CCCS(=O)c1ccc2nc(NC(=O)OC)[nH]c2c1` (stereo not given), the “protection from virus-induced cell death” value was 4.13%.
Same read-out and setting: the same measure for `O=C(Oc1ccccc1)c1cccc(C(=O)Oc2ccccc2)c1`: 3.11% [at 96.3 µM]; for `O=c1c(-c2ccc(O)cc2)coc2cc(O)ccc12`: -12.4%; for `O=C1C[C@@H](c2ccc(O)cc2)Oc2cc(O)cc(O)c21`: -7.24%.
Same read-out and setting: for `CCOCCOC(=O)/C=C/c1ccc(OC)cc1` the value was 0.0435%.
On the same count and under the same terms, the same measure for `N#CC1(c2ccc(NC(=O)c3cccnc3NCc3ccncc3)cc2)CCCC1`: 6.68%.
As to `Nc1nc2ccc([N+](=O)[O-])cc2s1`, the “protection from virus-induced cell death” value is 9.51% [at 88.3 µM].
Take `CCN(CC)c1ccc(C(=C2C=CC(=[N+](CC)CC)C=C2)c2cc(S(=O)(=O)O)ccc2S(=O)(=O)[O-])cc1`: the “protection from virus-induced cell death” value was -9.19%.
On the same count and under the same terms, for `CC(C(=O)O)c1ccc(-c2ccccc2)c(F)c1` (stereo not given) the value was -3.91%.
On to `O=c1c2ccccc2nc2n1CCc1c-2[nH]c2ccccc12`, for which the “protection from virus-induced cell death” value is -7.42%.
With `O=C(c1ccccc1)c1ccc2n1CCC2C(=O)O` (stereo not given), the “protection from virus-induced cell death” value is 17.1%.
As to `Clc1ccccc1-c1nc(-c2ccncc2)no1`, the “protection from virus-induced cell death” value was -3.86%.
Consider `COc1cc2nc(-c3ccc(N4CCN(C)CC4)cc3)nc(NCCN3CCOCC3)c2cc1OC`, for which the Potency is 1.95 µM (active).
As to `CO[C@H]1C(=O)[C@]2(C)[C@@H](OC)C[C@H]3OC[C@@]3(OC(C)=O)[C@H]2[C@H](OC(=O)c2ccccc2)[C@]2(O)C[C@H](OC(=O)[C@H](O)[C@@H](NC(=O)OC(C)(C)C)c3ccccc3)C(C)=C1C2(C)C`, the “protection from virus-induced cell death” value was -12.5%.
Take `CCOC1OC(=O)C[C@H]1NC(=O)[C@@H]1CCCN1C(=O)[C@@H](NC(=O)c1ccc(N)c(Cl)c1)C(C)(C)C` (stereo not given in full): the “protection from virus-induced cell death” value was 0.201%.
In the case of `O=C(O)c1cc([N+](=O)[O-])ccc1NCCCc1ccccc1`, the “protection from virus-induced cell death” value is 0.997%.
Turning to `O=C(O)Cc1ccc(-c2ccccc2)cc1`, the “protection from virus-induced cell death” value is 3.6%.
On the same count and under the same terms, for `Nc1ccc2c(c1)CN1C(=O)c3ccccc3C1=N2` the value was -13.3% [at 23.8 µM]; for `COc1ccc(/C=C/C(=O)Nc2ccccc2C(=O)O)cc1OC`, -8.74%.
Same read-out and setting: for `O=C(O)[C@@H](c1ccc(OCc2ccc3ccccc3n2)cc1)C1CCCC1` the value was -6.29%; for `Nc1ccc(O)c(C(=O)O)c1`, -6.75%; for `Cc1oncc1C(=O)Nc1ccc(C(F)(F)F)cc1`, -6.36%.
As to `CC(=NNC(=S)N1CCC1)c1ccccn1`, the Potency is 0.69 µM (active).
`O=C(Nc1cc2cc[nH]c2cn1)c1ccccc1`: the “protection from virus-induced cell death” value is -20.2%.
Take `CC(C)(C)OC(=O)CN(Cc1ccc(Cl)cc1)Cc1ccc([N+](=O)[O-])s1`: the Potency is 35.5 µM (active).
Turning to `O=C1NC(=O)C(=Cc2ccc(-c3ccc(F)cc3)o2)S1`, the “protection from virus-induced cell death” value was -4.09%.
Take `CN(C)c1ccc(C(=C2C=CC(=[N+](C)C)C=C2)c2ccccc2)cc1`: the “protection from virus-induced cell death” value is -19.4%.
